Data as given in PubChem BioAssay AID2098 (Broad Institute, 2009).
In all, about 300,000 compounds went through this assay and about 2,300 (0.77%) were called active. This is one part of a sample in which actives are shown more often than they occur.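 Rule for the calls: active = more than half of replicate wells show activity change below -50%, luminescence cut by over half; inconclusive = some wells, but at most half, below -50%; inactive = no replicate well below -50%.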

Assay: blocking HSF1-driven luciferase expression – cell-based, NIH3T3, luminescence, primary screen (AID 2098);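 note: luciferase reports HSF-1 transcriptional activity via heat shock element; 0% = median of DMSO wells and -100% = zero luminescence signal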
Conditions: NIH3T3-HGL HSE-luciferase, MG132-induced, luminescence 8 h; active compounds read low; screened at 7.5 µM (by protocol)

SMILES	activity change, negative = inhibition
Cc1ccc(C)c(N2CCN(C(=O)CCCCCn3c(=S)[nH]c4ccc(N5CCOCC5)cc4c3=O)CC2)c1	-73.3% (active)
CCOC(=O)c1c(C)oc2cc(Sc3ccccc3)c(O)c(O)c12	13.1% (inactive)
COc1ccc(Nc2cc(Cl)ccc2C(=O)O)cn1	0.861% (inactive)
O=C1CN(C(=O)COc2c(Cl)cccc2Cl)c2ccccc2N1	-74.4% (active)
COc1cccc(NC(=O)CC2C(=O)NCCN2C(=S)Nc2ccc(F)cc2)c1 (stereo not given)	3.49% (inactive)
COc1ccccc1C(c1nnnn1CC1CCCO1)N1CCN(c2ccccc2)CC1 (stereo not given)	-0.551% (inactive)
O=C1CN(C(=O)COC(=O)c2cnc(Cl)c(Cl)c2)c2ccccc2N1	6.76% (inactive)
CN(c1ccc2nc3ccccc3c(=O)n2n1)C1CCCCC1	-86.8% (active)
CC(C)c1ccc(NC(=O)C2CCCN(S(=O)(=O)c3cccnc3)C2)cc1 (stereo not given)	-2.05% (inactive)
C#CCNC(=O)[C@H](Cc1ccc(C(=O)c2ccccc2)cc1)NC(=O)OC(C)(C)C	5.42% (inactive)
COc1cc2c(cc1OC)C(Cc1cc(OC)c(OC)cc1[N+](=O)[O-])=NCC2	-5.53% (inactive)
CCCCn1c(N)c(N(CC(C)C)C(=O)c2ccc(-n3c(C)ccc3C)cc2)c(=O)[nH]c1=O	-2.25% (inactive)
CCOc1cc(C(=O)Nc2ncccn2)cc(OCC)c1OCC	-4.41% (inactive)
O=C(c1ccc(F)c(S(=O)(=O)N2CCOCC2)c1)N(CCc1ccccc1)Cc1ccccc1	5.02% (inactive)
Cc1cc(=O)oc2cc(NC(=O)C(C)Oc3ccccc3)ccc12 (stereo not given)	1.47% (inactive)
COc1ccc(NC(=O)CN(C)C(=O)c2ccc(COc3ccccc3)o2)cc1	3.16% (inactive)
COc1cc(OC)cc(-c2nnc(SCC(=O)Nc3ccc(C(=O)O)cc3)s2)c1	-5.1% (inactive)
COC(=O)CCCC1=CC2=CC(=O)C(C)(OC(=O)c3cccs3)C(=O)C2=CN1CC1CC1 (stereo not given)	-2.87% (inactive)
O=C(NCCCc1ccccc1)C(=O)NCC1OCCN1S(=O)(=O)c1ccccc1 (stereo not given)	3.32% (inactive)
C=CCN1C=C2C(=O)C(C)(OC(=O)CCc3ccccc3)C(=O)C=C2C=C1c1ccc(C#N)cc1 (stereo not given)	-1.82% (inactive)
CC[C@H]1CN2CCc3cc(OC)c(OC)cc3[C@@H]2C[C@@H]1C[C@H]1NCCc2cc(OC)c(OC)cc21	-74.7% (active)
OCCCNc1nccc(-c2cc(Nc3cccc(Cl)c3)ncn2)n1	-63.5% (active)
Cc1ccc(CN2CCN(c3ccccc3Cl)CC2)o1	-5.3% (inactive)
NC(=O)c1ccsc1NC(=O)COC(=O)Cc1n[nH]c(=O)c2ccccc12	-1.64% (inactive)
CN(C)CCCNC(=S)N1CCC(c2nc3ccccc3[nH]2)CC1	-2.77% (inactive)
Cc1ccc(OCC(=O)Oc2ccccc2[N+](=O)[O-])cc1	-1.37% (inactive)
COc1ccc(C(C)NC(=S)NC2CCCCC2)cc1OC (stereo not given)	-74.6% (active)
COc1ccc(CN2[C@@H](CC(=O)O)c3cc(F)ccc3S2(=O)=O)cc1	-5.27% (inactive)

SMILES	activity change, negative = inhibition
CC1(c2nnc(Cc3ccccc3)o2)CC(c2ccccc2F)=NO1 (stereo not given)	-1.4% (inactive)
O=C(NC1CC1)C1=C[C@H](c2coc3ccccc3c2=O)C[C@H](OCCCCO)O1	-5.11% (inactive)
O=C(NCc1ccccc1)c1onc(CSc2ccncc2)c1C(=O)NCc1ccccc1	-22.7% (inactive)
C=CCn1c(C)cc(C(=O)CN2C(=O)c3ccccc3C2=O)c1C	8.2% (inactive)
Cc1ccc(S(=O)(=O)NC(C)C(=O)NCc2ccc(Cl)cc2)cc1 (stereo not given)	-3.78% (inactive)
CCCc1c(C(=O)Nc2ccc(F)cc2)cnn1-c1ccccc1	6.52% (inactive)
Cc1nn(C)c(C)c1NS(=O)(=O)c1ccc(OC(F)(F)F)cc1	-8.93% (inactive)
COc1ccccc1C(=O)NCCC(=O)NC(C)CCc1ccccc1 (stereo not given)	1.3% (inactive)
CC(=O)N/C(=C\c1ccccc1)C(=O)OC(C)C(=O)N(C)c1ccccc1 (stereo not given)	1.34% (inactive)
CCCC(=O)N1c2ccccc2NC2=C(C(=O)CCC2)C1c1ccc(F)cc1 (stereo not given)	-0.85% (inactive)
NS(=O)(=O)c1ccc(CNC(=O)c2cccc(Oc3ccccc3)c2)cc1	-1.65% (inactive)
CC1(C)O[C@@H]2CC3C4C[C@H](F)C5=CC(=O)C=CC5(C)C4C(O)CC3(C)[C@]2(C(=O)CO)O1 (stereo not given in full)	-32.3% (inactive)
CN(C(=O)COC(=O)c1ccc(Br)o1)c1c(N)n(Cc2ccccc2)c(=O)[nH]c1=O	-3.83% (inactive)
COC(=O)CCNc1ccc2c(c1)OCCO2	-72.6% (active)
COC(=O)C1=CN(c2ccc(F)c(F)c2)C=C(C(=O)OC)C1c1ccc([N+](=O)[O-])cc1	-77.3% (active)
O=C(COC(=O)c1cccc(Cl)c1)Nc1ccc2[nH]c(=O)[nH]c2c1	-4.05% (inactive)
OCCCNc1nc(-c2ccccc2)c2cc(Cl)ccc2n1	-1.41% (inactive)
COC(=O)c1nc(NC(=O)c2ccc(C(C)(C)C)cc2)n[nH]1	-75.2% (active)
COc1ccc(Oc2c(Cl)cnn(-c3ccccc3)c2=O)cc1	-5.38% (inactive)
COc1cc(C2C(C(=O)c3cccs3)=C(O)C(=O)N2CCN2CCOCC2)ccc1OCCC(C)C (stereo not given)	-1.71% (inactive)
CCOC(=O)c1c(C)[nH]c(C)c1S(=O)(=O)N(C)CC(=O)Nc1ccccc1C	4.41% (inactive)
CC(C)N(C(=O)Cn1c(SCC(=O)N2CCN(c3ccccc3)CC2)nc2ccccc21)C(C)C	-10.4% (inactive)
O=C(OCC1OC(Oc2ccc(O)cc2)C(O)C(O)C1O)c1ccccc1 (stereo not given)	-1.79% (inactive)
Cc1cccc(C(=O)NC(=S)N2CCN(c3ccc([N+](=O)[O-])cc3)CC2)c1	-62.5% (active)
COc1ccc(C2=NN(C(=O)CSc3nc(=O)n4ccc(C)cc4n3)C(c3ccc(C)cc3)C2)cc1 (stereo not given)	11.2% (inactive)
Cc1nccn1CC(=O)N/N=C/c1ccc(O)c(O)c1	2.17% (inactive)
COc1ccc(N(CC(=O)NC2CCCCCCC2)S(=O)(=O)c2c(C)nn(C)c2C)cc1	-60.7% (active)
